Experimental findings from PubChem BioAssay (NCATS) are described below.

In assay [1] the target is Cytochrome P450 3A4 (Homo sapiens) (UniProt P08684). Kind of assay: qHTS Assay for Inhibitors and Substrates of Cytochrome P450 3A4 (AID 884). Note: nearly all actives have a fitted effect of over 50% in size. Note: potency is the fitted concentration of half-maximal effect. The conditions noted are these: recombinant CYP3A4, Luciferin-PPXE luminescence; series mostly up to 57.1 µM. Summed up: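 20 nM human CYP3A4 with 25 uM Luciferin-PPXE (at KM) in 200 mM KPO4, preincubated 10 min with compound; NADPH regeneration started a 60 min RT reaction. Luciferin detected by luminescence, normalized to 57 uM ketoconazole as full inhibition.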
Sequence of Cytochrome P450 3A4 (Homo sapiens) (P08684 whole entry, looked up): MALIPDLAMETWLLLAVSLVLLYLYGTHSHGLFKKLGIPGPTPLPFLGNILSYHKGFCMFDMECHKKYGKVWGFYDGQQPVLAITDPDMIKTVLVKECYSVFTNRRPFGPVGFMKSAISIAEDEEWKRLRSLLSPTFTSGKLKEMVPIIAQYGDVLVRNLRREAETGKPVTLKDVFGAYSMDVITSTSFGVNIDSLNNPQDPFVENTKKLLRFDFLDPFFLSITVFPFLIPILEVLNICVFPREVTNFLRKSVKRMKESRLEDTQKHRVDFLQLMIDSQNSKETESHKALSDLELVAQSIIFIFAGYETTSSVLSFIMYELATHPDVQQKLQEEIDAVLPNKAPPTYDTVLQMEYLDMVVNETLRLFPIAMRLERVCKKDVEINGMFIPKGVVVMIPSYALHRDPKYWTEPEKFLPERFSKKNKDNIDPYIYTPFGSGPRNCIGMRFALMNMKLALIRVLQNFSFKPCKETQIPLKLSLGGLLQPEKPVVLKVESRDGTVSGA
In general terms: qHTS replaces the single test concentration by a dilution series.

The target is the same in assay [2]. Kind of assay: qHTS Assay for Activators of Cytochrome P450 3A4 (AID 885). Note: nearly all actives have a fitted effect of over 65% in size. Conditions: recombinant CYP3A4, Luciferin-PPXE luminescence, 60 min; series mostly up to 57.1 µM. Summed up:
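20nM CYP3A4 + 25uM Luciferin-PPXE (=KM), 200mM KPO4; cpd 10 min RT; NADPH regen, 60 min RT; stop w/ detection buffer, 20 min; luminescence. Normalized to 57 uM ketoconazole.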

The nature of assay [3]: qHTS Assay for Lipid Storage Modulators (AID 1519; calls by dose curve; for activity change, negative = inhibition: % is set by controls: 0 for no effect and ±100 for the full control effect). The conditions noted are these: Drosophila S3 cells, BODIPY lipid droplet/cell ratio, laser cytometry, cells loaded with oleic acid. In short, it runs like this: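 Cells seeded at 5,000 per well were treated with compounds over a concentration series and loaded with oleic acid (400 uM, as added). Lipid droplet fluorescence (488 nm excitation, 500-530 nm channel) was read by laser-scanning cytometry and normalized to 20 uM Triacsin C.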

Assay [4] has as its target DNA repair nuclease/redox regulator APEX1 (Homo sapiens) (UniProt P27695). Briefly: qHTS Validation Assay for Inhibitors of the Human Apurinic/apyrimidinic Endonuclease 1 (APE1) (AID 1705;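 note: TAMRA fluorescence gain over two minutes as APE1 cuts a quenched THF abasic duplex; % is set by controls: 0 for no effect and ±100 for the full control effect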). The conditions noted are these: purified APE1 endonuclease activity, fluorescence, titration; series mostly up to 57.1 µM. In short, it runs like this: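 Activity read as rising fluorescence (598 nm emission, 525 nm excitation) from incision of a TAMRA/BHQ-2 duplex carrying a THF abasic site (50 nM). Compound and enzyme sat 15 min at RT before substrate start; signal change between first and third 60-s reads.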

A short description of assay [5]: Counterscreen for APE1 Inhibitors: Fluorescent Dye Displacement Validation Assay (AID 1707).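 Note: plate controls were ThO with dsDNA and no compound for no effect and ThO without dsDNA for full effect.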 Conditions: fluorescent dye displacement from DNA; series mostly up to 57.1 µM. Summed up: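 Thiazole Orange displacement from dsDNA: 250 nM ThO with 50 nM TAMRA-labelled abasic-site (tetrahydrofuran) duplex in 50 mM Tris-HCl pH7.5, 50mM NaCl, 2 mM MgCl2, 0.01% Tween-20. Loss of endpoint fluorescence (ex 480 nm, em 540 nm) flags DNA binders.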
On the technique in general: A counterscreen serves to expose hits that act by an unwanted route or on another target.

In assay [6] the target is Endonuclease 4 (Escherichia coli (strain K12)) (UniProt P0A6C1). Briefly: Counterscreen for APE1 Inhibitors: qHTS Validation Assay for Inhibitors of Endonuclease IV (AID 1708). Note: % is set by controls: 0 for no effect and ±100 for the full control effect. Conditions: E. coli endonuclease IV, DNA cleavage fluorescence; series mostly up to 57.1 µM. Summed up: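 Cleavage of a quenched abasic-site DNA duplex (50 nM, 5'-TAMRA, 3'-BHQ-2) by 2 nM enzyme is followed as fluorescence increase. Compounds are preincubated with enzyme 15 min at room temperature before substrate addition.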

Assay [7] addresses Cytochrome P450 2C19 (Homo sapiens) (UniProt P33261). Briefly: qHTS Assay for Inhibitors and Substrates of Cytochrome P450 2C19 (AID 899). Note: % is set by controls: 0 for no effect and ±100 for the full control effect; nearly all actives have a fitted effect of over 60% in size. Conditions: recombinant CYP2C19, luciferin-H EGE luminescence; series mostly up to 11.4 µM. In short, it runs like this: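 Signal comes from luciferase acting on luciferin released by CYP2C19-mediated hydroxylation of Luciferin-H EGE, 10uM (KM). Assay mix: 5nM enzyme, 50mM KPO4; 60 min at 37C with NADPH regeneration. Data normalized against 57uM ketoconazole.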

Assay [8] can be described thus: Confirmation and Secondary Assay for Modulators of Hemoglobin Beta Chain Splicing at IVS2 654 locus (AID 910).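 Note: HeLa cells stably carrying EGFP split by mutant beta-globin IVS2-654 intron; % of control where 0% means no effect.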 The conditions noted are these: HeLa EGFP-654 splicing reporter, GFP fluorescence, 48 h; series mostly up to 46.1 µM. Summed up:
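HeLa cells stably expressing EGFP interrupted by β-globin IVS2-654 intron, seeded overnight in Opti-MEM/2% FCS, then treated 2 days at 37 °C. Restored splicing read as total peak GFP intensity per well by laser scanning cytometry (488 nm excitation, 500–520 nm emission); 500 nM antisense PNA as control.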

Assay [9] in a line: Confirmation and Secondary Assay for Modulators of Hemoglobin Beta Chain Splicing at IVS2 705 locus (AID 930).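 Note: HeLa cells stably expressing the EGFP-705 splicing reporter; % of control where 0% means no effect.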 Conditions: HeLa EGFP-705 splicing reporter, GFP fluorescence, 48 h; series mostly up to 46.1 µM. In short, it runs like this:
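Restored EGFP fluorescence after 2-day compound exposure reports splicing correction in IVS2-705 EGFP reporter HeLa cells; positive control was 500 nM splice-blocking PNA oligo. Signal measured as well total peak GFP intensity (488 nm excitation).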

Assay [10] in a line: qHTS Assay for Identification of Small Molecule Antagonists for NFkB Signaling Pathway (AID 895; active = well fitted inhibition curve with a large enough effect in the signal ratio, with a control signal flat, not every such curve was filed as active; the % refers to the signal ratio; note: % is set by controls: 0 for no effect and ±100 for the full control effect). Conditions: NFkB beta-lactamase reporter cells, FRET ratio 460/530, stimulated with 10 pM TNF alpha; series mostly up to 38.3 µM. In short, it runs like this:
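ME-180 NFkB-bla cells (beta-lactamase under NFkB response element), plated overnight, treated with compound then 10 pM TNF alpha (about EC50) for 5 hrs at 37 C. LiveBLAzer FRET read at 460/530 nm emission, 405 nm excitation.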

Assay [11] is described as follows: qHTS Assay for Identification of Small Molecule Agonists for Thrombopoietin (TPO) Signaling Pathway (AID 917). Note: potency is the fitted concentration of half-maximal effect. The conditions noted are these: TPO signaling pathway reporter cells, agonist qHTS; stimulated with TPO at its EC50. Summed up:
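Reporter: GpIIb promoter–luciferase in murine Ba/F3 expressing human TPO receptor. Pre-starved of IL-3 overnight; compounds with 26 pM TPO, 24 hrs, 37 C/5% CO2; luminescence read.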

Assay [12] addresses Muscarinic acetylcholine receptor M1 (Rattus norvegicus) (UniProt P08482). Briefly: qHTS Assay for Antagonists of Acetylcholine Muscarinic M1 Receptor: Measurement of IP-One Response (AID 944). Note: nearly all actives have a fitted effect of over 75% in size. Conditions: CHO-M1 cells, IP-One HTRF, antagonist mode; series mostly up to 46.1 µM. In short, it runs like this: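 CHO cells expressing rat M1 receptor, recovered overnight, were pre-incubated 10 min with compound, then stimulated 30 min with carbachol at EC80 (200 nM) in LiCl-containing buffer, pH 7.4. IP1 accumulation was read by HTRF (620/665 nm).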

Assay [13] has as its target Pyruvate kinase (Leishmania mexicana) (UniProt Q27686). Kind of assay: qHTS Validation Assay for Inhibitors of Leishmania Mexicana Pyruvate Kinase (AID 945).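 Note: 0% = DMSO only neutral control wells.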 The conditions noted are these: purified L. mexicana pyruvate kinase, enzyme activity, E451W mutant enzyme; series mostly up to 57.5 µM. Summed up:
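Purified LmPYK (E451W mutant, 0.2 nM) was incubated 1 h at room temperature with 0.5 mM PEP and 0.1 mM ADP in 50 mM imidazole pH 7.2, 50 mM KCl, 7 mM MgCl2; ATP formed was read by PKLight luminescence, normalized to DMSO wells.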

Assay [14] concerns the target Pyruvate kinase PKM (Homo sapiens) (UniProt P14618). Kind of assay: qHTS Assay for Activators of Human Muscle Pyruvate Kinase (AID 954; active = well fitted curve in the direction sought with a large enough effect, not every such curve was filed as active;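 note: 0% = uninhibited enzyme and -100% = no enzyme or full thiadiazolimine inhibition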). Conditions: purified human muscle pyruvate kinase, luciferase-coupled luminescence, 1 h; series mostly up to 57.5 µM. In short, it runs like this: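 Luminescence from a luciferase ATP-detection/stop reagent reported PKM2 activity. Reactions contained 0.1 nM purified human enzyme, 0.5 mM PEP, 0.1 mM ADP and 7 mM MgCl2 at pH 7.2, run 1 h at RT.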

Assay [15] addresses Alpha-galactosidase A (Homo sapiens) (UniProt P06280). Briefly: Counterscreen for Glucocerebrosidase Inhibitors: qHTS Assay for Human alpha-Galactosidase at pH 4.5 (AID 992). Note: 0% is about no effect. The conditions noted are these: purified enzyme, fluorogenic substrate; series mostly up to 76.9 µM. Summed up:
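Enzyme at 2 nM final was combined with compound (0.7 nM to 77 uM) and 80 uM 4-methylumbelliferyl alpha-D-galactopyranoside in 50 mM citric acid, 0.005% Tween-20, pH 4.5. After 20 min at room temperature, fluorescence was read (Ex 365/Em 440 nm); AC50 came from Hill fits.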

In assay [16] the target is alpha-glucosidase (Oryza sativa, rice) (UniProt Q653V4). Briefly: Counterscreen for Glucocerebrosidase Inhibitors: qHTS Assay for Rice alpha-Glucosidase at pH 5.0 (AID 997).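 Note: 0% = full activity with enzyme and -100% = basal without enzyme.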 The conditions noted are these: rice alpha-glucosidase enzyme activity; series mostly up to 76.9 µM. Summed up: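 Rice alpha-glucosidase (4 nM final) with 400 uM 4-methylumbelliferyl-alpha-D-glucopyranoside in citrate buffer pH 5.0, 20 min at room temperature, stopped at pH 10; fluorescence 365/440 nm, compounds 0.7 nM–77 uM, AC50 from Hill fits.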

Assay [17] in a line: Validation of Assay for Modulators of Lamin A Splicing (AID 1459; active = well fitted curve in the direction sought with a large enough effect in the signal ratio; the % refers to the signal ratio;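 note: cells exposed to compound for two days before reading; 0% is about no effect; ratio rise marks activators and ratio drop marks inhibitors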). The conditions noted are these: Lamin A splicing dual RFP/GFP fluorescence reporter; series mostly up to 9.22 µM. Summed up:
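Splicing correction read as GFP (500-530 nm) over DsRed2 (575-640 nm) object intensity after 48 h compound exposure of reporter HeLa S3 clones (600 cells/well, 2% FBS medium); ancitabine and cycloheximide titrations, 0.5% DMSO as vehicle.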

A short description of assay [18]: qHTS for differential inhibitors of proliferation of Plasmodium falciparum line GB4 (AID 1816).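 Note: parasite growth measured after 72 h incubation; 0% = vehicle DMSO and -100% = reference inhibitor.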 The conditions noted are these: series mostly up to 28.7 µM.
The nature of assay [19]: qHTS for differential inhibitors of proliferation of Plasmodium falciparum line 3D7 (AID 1876).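 Note: parasite growth measured after three days of culture; 0% = vehicle wells and -100% = reference inhibitor wells.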 The conditions noted are these: P. falciparum 3D7 proliferation inhibition; series mostly up to 28.7 µM.
Assay [20] in a line: qHTS for differential inhibitors of proliferation of Plasmodium falciparum line D10 (AID 1877).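 Note: parasites grown with compound for 72 h before DNA staining; plate controls were vehicle wells for no effect and reference inhibitor wells for full effect.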 Conditions: series mostly up to 28.7 µM.
Setting [21] is: measured here: cell count channel max response.
Where [22] appears, read: measured here: lipid channel max response.

Each structure is given as a SMILES string. Results filed as inconclusive are left out. Activity calls are given as the source filed them. Unless noted, calls come from the whole dose curve; as a rule, active = well fitted curve in the direction sought with a large enough effect; inconclusive = small, poorly fitted or top-dose-only effect, or another doubt; inactive = no such curve, though single readings can be large; an effect the other way counts as inactive or inconclusive.

Sequence of DNA repair nuclease/redox regulator APEX1 (Homo sapiens) (P27695 whole entry, looked up): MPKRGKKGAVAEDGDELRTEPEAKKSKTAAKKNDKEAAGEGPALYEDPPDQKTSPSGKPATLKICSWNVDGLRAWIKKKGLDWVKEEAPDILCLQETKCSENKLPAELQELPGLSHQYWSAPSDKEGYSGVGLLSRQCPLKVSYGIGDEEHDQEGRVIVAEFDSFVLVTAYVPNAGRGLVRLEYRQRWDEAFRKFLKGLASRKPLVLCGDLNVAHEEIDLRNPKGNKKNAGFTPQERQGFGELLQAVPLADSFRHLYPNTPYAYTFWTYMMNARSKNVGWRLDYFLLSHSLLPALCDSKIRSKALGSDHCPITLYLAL
Sequence of Cytochrome P450 2C19 (Homo sapiens) (P33261 whole entry, looked up): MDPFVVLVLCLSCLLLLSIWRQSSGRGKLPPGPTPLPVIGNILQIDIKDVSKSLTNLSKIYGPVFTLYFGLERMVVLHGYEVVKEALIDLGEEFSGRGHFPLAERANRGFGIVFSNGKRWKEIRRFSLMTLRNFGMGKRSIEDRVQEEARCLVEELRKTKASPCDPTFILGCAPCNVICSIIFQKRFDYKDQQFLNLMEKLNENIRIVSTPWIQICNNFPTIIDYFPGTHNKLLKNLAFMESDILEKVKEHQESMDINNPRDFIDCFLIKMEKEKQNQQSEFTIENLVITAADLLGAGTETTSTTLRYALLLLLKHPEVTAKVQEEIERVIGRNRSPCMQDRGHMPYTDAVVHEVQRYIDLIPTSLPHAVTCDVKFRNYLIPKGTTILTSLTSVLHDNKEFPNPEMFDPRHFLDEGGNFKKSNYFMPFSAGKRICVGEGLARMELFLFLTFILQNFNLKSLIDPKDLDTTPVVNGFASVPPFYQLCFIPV
Sequence of Muscarinic acetylcholine receptor M1 (Rattus norvegicus) (P08482 whole entry, looked up): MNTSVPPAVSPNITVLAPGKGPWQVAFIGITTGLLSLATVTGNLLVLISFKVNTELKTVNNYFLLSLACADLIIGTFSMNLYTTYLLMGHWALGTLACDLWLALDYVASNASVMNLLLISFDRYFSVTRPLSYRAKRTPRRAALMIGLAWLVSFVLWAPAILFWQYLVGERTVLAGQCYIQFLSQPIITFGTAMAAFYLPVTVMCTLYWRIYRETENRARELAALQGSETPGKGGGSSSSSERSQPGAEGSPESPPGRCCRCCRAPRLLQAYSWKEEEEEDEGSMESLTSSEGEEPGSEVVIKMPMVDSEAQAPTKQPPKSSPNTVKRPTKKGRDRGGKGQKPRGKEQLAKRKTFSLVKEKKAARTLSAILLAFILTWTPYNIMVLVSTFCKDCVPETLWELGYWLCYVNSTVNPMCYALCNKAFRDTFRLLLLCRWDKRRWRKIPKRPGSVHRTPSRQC
Sequence of Alpha-galactosidase A (Homo sapiens) (P06280 whole entry, looked up): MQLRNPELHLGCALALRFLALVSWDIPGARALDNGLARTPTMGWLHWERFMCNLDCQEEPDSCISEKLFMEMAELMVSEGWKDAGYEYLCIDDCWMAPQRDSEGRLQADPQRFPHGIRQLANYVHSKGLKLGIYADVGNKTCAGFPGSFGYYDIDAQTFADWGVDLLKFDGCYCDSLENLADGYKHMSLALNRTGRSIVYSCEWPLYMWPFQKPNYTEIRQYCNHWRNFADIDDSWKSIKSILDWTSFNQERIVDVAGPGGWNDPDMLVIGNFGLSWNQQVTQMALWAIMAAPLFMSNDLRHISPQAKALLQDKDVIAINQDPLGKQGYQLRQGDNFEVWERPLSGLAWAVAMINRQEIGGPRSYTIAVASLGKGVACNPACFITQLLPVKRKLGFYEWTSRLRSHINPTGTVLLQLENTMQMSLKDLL
Sequence of Pyruvate kinase (Leishmania mexicana) (Q27686 2-499 E452W): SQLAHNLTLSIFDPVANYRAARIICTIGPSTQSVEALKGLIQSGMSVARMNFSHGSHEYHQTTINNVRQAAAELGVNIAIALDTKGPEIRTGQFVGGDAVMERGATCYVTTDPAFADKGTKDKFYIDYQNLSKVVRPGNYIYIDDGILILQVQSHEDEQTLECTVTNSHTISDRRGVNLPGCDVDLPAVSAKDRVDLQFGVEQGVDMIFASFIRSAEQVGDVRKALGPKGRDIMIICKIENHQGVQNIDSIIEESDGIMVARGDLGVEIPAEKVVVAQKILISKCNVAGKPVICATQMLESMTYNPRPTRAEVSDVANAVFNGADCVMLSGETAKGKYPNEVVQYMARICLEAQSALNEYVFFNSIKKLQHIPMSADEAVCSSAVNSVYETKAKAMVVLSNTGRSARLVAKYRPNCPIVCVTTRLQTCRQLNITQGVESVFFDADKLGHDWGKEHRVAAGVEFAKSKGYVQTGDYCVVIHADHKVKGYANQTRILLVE
Sequence of Pyruvate kinase PKM (Homo sapiens) (P14618 whole entry, looked up): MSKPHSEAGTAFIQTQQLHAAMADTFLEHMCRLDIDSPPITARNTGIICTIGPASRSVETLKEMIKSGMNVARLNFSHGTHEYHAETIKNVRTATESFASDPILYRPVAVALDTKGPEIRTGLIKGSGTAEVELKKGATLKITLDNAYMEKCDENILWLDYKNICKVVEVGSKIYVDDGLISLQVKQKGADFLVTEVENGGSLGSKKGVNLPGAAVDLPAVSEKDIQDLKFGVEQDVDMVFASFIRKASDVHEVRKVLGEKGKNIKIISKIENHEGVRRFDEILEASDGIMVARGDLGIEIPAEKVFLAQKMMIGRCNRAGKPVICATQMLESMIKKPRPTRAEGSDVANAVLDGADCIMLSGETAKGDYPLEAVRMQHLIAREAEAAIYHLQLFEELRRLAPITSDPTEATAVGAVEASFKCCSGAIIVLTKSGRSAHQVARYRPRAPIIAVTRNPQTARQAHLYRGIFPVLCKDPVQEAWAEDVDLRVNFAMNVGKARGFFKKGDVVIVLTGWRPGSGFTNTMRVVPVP

With `O=C(O)c1ccc2cc(-c3ccc(O)c(C45CC6CC(CC(C6)C4)C5)c3)ccc2c1`, the Potency in assay [1] is 31.6 µM (active). For the same molecule, the result in assay [2] was inactive.
As for `CC[C@H](CO)Nc1nc(NCc2ccccc2)c2ncn(C(C)C)c2n1`, the activity change, negative = inhibition in [3] (at 57.5 µM (top of the series)) was 2.75% (inactive). The figures for the max response in [3] (setting [21]) and in assay [3] (setting [22]) were 73% and 78.1%, respectively. The call in assay [4], in [5] and in [6] was inactive.
In the case of `O=C(O)[C@H](Cc1c[nH]c2ccccc12)N1C(=O)c2ccccc2C1=O`, the result in assay [7] was inactive.
On to `Cc1coc2c1C(=O)C(=O)c1c-2ccc2c1CCCC2(C)C`, for which the Potency result in assay [1] was “inactive”. The molecule was classed as inactive in assay [8] and in [9]. For the same molecule, the activity change, negative = inhibition in assay [3] (at 57.5 µM (top of the series)) is 6.48% (inactive). For the same molecule, the max response was determined as 16.1% in assay [3] (setting [21]) and 23.2% in assay [3] (setting [22]).
Turning to `CC[C@@]1(O)C(=O)OCc2c1cc1n(c2=O)Cc2cc3cc(O)ccc3nc2-1`, the result in assay [9] was inactive. Moreover, the activity change, negative = inhibition in assay [3] (at 57.5 µM (top of the series)) is -14.2% (inactive). Also, the values for the max response in [3] (setting [21]) and in assay [3] (setting [22]) were -6.87% and -17.5%, respectively.
`CC(C)c1ccc(Cn2ccc3c4c(N)nc(NC5CC5)nc4ccc32)cc1`: the Potency in assay [1] is 6.31 µM (active). Also, the outcome in assay [2] was inactive.
With `Nc1ccc(S(=O)(=O)Nc2ncccn2)cc1`, the result in [8] and in [9] was inactive. The activity change, negative = inhibition in assay [3] (at 25.7 µM (top of the series)) is 0.373% (inactive). The max response in [3] (setting [21]) was -6.66%; in assay [3] (setting [22]), -7.25%.
As to `C[C@H]1C[C@@H]2[C@@H]([C@@H](O)C[C@@]3(C)[C@H]2CC[C@]3(O)C(=O)CO)[C@@]2(C)C=CC(=O)C=C12`, the activity change, negative = inhibition in assay [3] (at 25.7 µM (top of the series)) is -1.2% (inactive). For the same molecule, the max response in assay [3] (setting [21]) is -15.5%; in [3] (setting [22]), -14.8%.
`O=c1c2ccccc2nc2n1CCc1c-2[nH]c2ccccc12`: the result in assay [2], in assay [10], in assay [12], in assay [13], in [14] and in assay [15] was inactive. The outcome in assay [16], in [17], in assay [4], in [5], in [6] and in [18] was inactive. Besides, the call in assay [19] and in [20] was inactive. Besides, in [11], the Potency is 0.316 µM (active). In addition, the activity change, negative = inhibition in assay [3] (at 57.5 µM (top of the series)) is 1.95% (inactive). The max response in assay [3] (setting [21]) stood at 45%; in [3] (setting [22]), 50%.
Consider `COc1c(N2C[C@@H]3CCCN[C@H]3C2)c(F)cc2c(=O)c(C(=O)O)cn(C3CC3)c12`, for which the Potency entry in [1] is “inactive”. Besides, the outcome in [8] and in [9] was inactive.
